The text below walks through data of PubChem BioAssay (NCATS).

Where “and” joins values, the source holds several entries; their conditions need not be identical. Equal values may be shown once. Values without a mark were called inactive. Results filed as inconclusive are left out. Calls of active or inactive are those of the source. Unless noted, the call rests on the fitted dose curve; in most records, active means well fitted curve in either direction with a large enough effect (not every such curve was filed as active); inconclusive means small, poorly fitted or top-dose-only effect, or another doubt; inactive means flat fitted curve, though single readings scatter. Where only a bound is given, the exact number is not on record here.

Experiment [1] is described as follows: AP1 Signaling Pathway (AID 357).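 Further: ME-180 reporter cells stimulated with EGF at its EC50 level; on the % scale 0 is the no-effect control and ±100 the full control effect.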 Conditions: ME-180 AP-1-bla reporter, EGF-induced, beta-lactamase ratio, 5 h. Put shortly:
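Titration-series screen for positive or negative modulators of EC50 EGF-induced signaling in ME-180 cells carrying an AP-1-driven beta-lactamase reporter. After 5 hours at 37 degrees Celsius, CCF4 460nm/530nm emission ratio gave %Activity; AC50 values derived.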

For experiment [2], the target named is Cytochrome P450 1A2 (Homo sapiens) (UniProt P05177). The experiment can be described thus: p450-cyp1a2 (AID 410; calls by dose curve; further: potency means the concentration at half of the fitted maximal effect;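 on activity change, negative = inhibition: -100% = full effect of reference inhibitor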). Conditions: recombinant CYP1A2, luciferin-ME demethylation, luminescence; series mostly up to 25.6 µM. In a few lines: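 O-Demethylation of luciferin 6' methyl ether by human CYP1A2 is monitored as luciferase luminescence. Substrate sits at Km (100uM); enzyme is 20nM. Values are scaled to 57 uM furafylline as maximal inhibition.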

For experiment [3], the target named is Glucocorticoid receptor (Homo sapiens) (UniProt P04150). Put plainly: GR-GFP Redistribution (AID 450;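 active means compounds whose dose series gives a full or clear partial fitted curve of increased nuclear translocation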; further: potency means the concentration at half of the fitted maximal effect). The following applies: U2OS GR-GFP nuclear translocation, laser cytometry, 2 h.
A short description of experiment [4]: Cell Viability - BJ (AID 421; calls by dose curve;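 further: potency means the concentration at half of the fitted maximal effect; cells exposed to compound for 40 hours at 37 °C before readout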). The following applies: BJ fibroblast viability, qHTS. In a few lines: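 Luminescent ATP signal (CellTiter-Glo, 20 min at room temperature) served as the read-out of viable BJ cells after 40 hours of compound treatment. Responses were scaled between DMSO and 100 uM tamoxifen, and AC50 values were obtained by Hill modeling.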
A general note: In qHTS, concentration-response curves come from the screen itself.

The nature of experiment [5]: Cell Viability - Jurkat (AID 426;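 active means dose-dependent loss of cell ATP signal giving a full or clear fitted curve, ranked by lower potency value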;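 further: potency means the concentration at half of the fitted maximal effect; cells exposed to compound for 40 hours at 37 °C before ATP read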). The following applies: qHTS. Put shortly:
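Cells of the human T-cell leukemia line Jurkat (E6-1) are seeded at 5000 per well, treated with compound across a concentration range for 40 hours at 37 °C, then lysed with CellTiter-Glo; luminescence reports ATP.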

Experiment [6] is described as follows: Cell Viability - Hek293 (AID 427;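 active means compounds whose dose-response curve shows a full or clear partial loss of cell viability, called from curve shape rather than a numeric limit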;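 further: potency means the concentration at half of the fitted maximal effect; cells exposed to compound for 40 hours at 37 °C before reading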). The following applies: qHTS. In a few lines: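 Luminescent ATP read-out (CellTiter-Glo, 20 min RT) after 40 hr compound exposure at 37 °C in complete medium. Signal normalized to DMSO (basal) and 100 uM tamoxifen (100% inhibition); concentration-response fitted with the standard Hill equation to give AC50.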
A short description of experiment [7]: Cell Viability - HepG2 (AID 433; calls by dose curve;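 further: potency means the concentration at half of the fitted maximal effect; potency for ATP loss meaning cytotoxicity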). Conditions: qHTS. In a few lines:
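ATP luminescence (CellTiter-Glo) after 40 h compound exposure, 37 °C, HepG2, 1500 cells/well, complete medium. Normalized: DMSO = basal, 100 uM tamoxifen = 100% inhibition. AC50 via standard Hill equation.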

A short description of experiment [8]: Cell Viability - MRC5 (AID 434; calls by dose curve;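 further: potency means the concentration at half of the fitted maximal effect; potency reflects cytotoxicity seen as loss of intracellular ATP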). The following applies: MRC5 lung fibroblast viability, qHTS. In a few lines: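 Decrease in intracellular ATP, quantified by luciferase light output, reflects compound toxicity toward MRC5 cells exposed for 40 hr in complete culture medium. Concentration-response curves, scaled between DMSO and 100 uM tamoxifen, gave AC50 values.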

Experiment [9] in a line: Cell Viability - SK-N-SH (AID 435; calls by dose curve; further: potency means the concentration at half of the fitted maximal effect). Conditions: SK-N-SH neuroblastoma cell viability qHTS. In a few lines:
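CellTiter-Glo ATP luminescence, 20 min RT read; cells pre-plated 5 hr, compound 40 hr at 37 °C, 1500 cells/well, complete medium. Normalized DMSO = 0, 100 uM tamoxifen = 100% inhibition; Hill-fit AC50.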

Experiment [10] can be described thus: NFAT Signaling Pathway (AID 444).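 Further: carbachol stimulus at about its EC50 of 1 µM final; on the % scale 0 is the no-effect control and ±100 the full control effect.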 The following applies: Jurkat NFAT-bla M1, carbachol, beta-lactamase ratio, 5 h. In a few lines: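 Jurkat cells carrying an NFAT-driven β-lactamase reporter and co-transfected muscarinic M1 receptor were treated with compound plus carbachol (1 uM final, an EC50 level) for 5 h at 37 °C. CCF4 loading followed for 1 h at RT; 460/530 nm ratio gave %activity.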

Experiment [11] in a line: Stat Signaling Pathway (AID 446).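 Further: ME-180 cervical cancer cells given 40 pM IL-6 alongside compound; SIE-controlled beta-lactamase reporter measured as 460/530 nm FRET emission ratio; on the % scale 0 is the no-effect control and ±100 the full control effect.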 The following applies: ME-180 (cervical carcinoma) SIE beta-lactamase reporter, IL-6 stimulated, 5 h. Put shortly:
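Compound effects on IL-6-induced STAT reporter activity were measured in ME-180 cells. After overnight culture, cells were co-treated with 40 pM IL-6 for 5 hrs before beta-lactamase substrate loading at room temperature.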

Experiment [12] has as its target Glucocorticoid receptor (Homo sapiens) (UniProt P04150). Put plainly: GR-EFC Redistribution (AID 451; calls by dose curve; further: potency means the concentration at half of the fitted maximal effect). Conditions: CHO-K1 GR-EFC translocation, beta-gal luminescence, 2 h. In a few lines:
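CHO-K1 cells stably expressing nuclear-localized β-gal enzyme acceptor and GR fused C-terminally to the enzyme donor fragment; ligand-driven nuclear translocation restores β-gal by complementation. Compounds titrated up to 46 uM final, 2 h at 37 °C; luminescence read.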

Experiment [13] is described as follows: Cell Viability - N2a (AID 540; active means well fitted curve in the direction sought with a large enough effect; an effect the other way counts as inactive or inconclusive; further: potency means the concentration at half of the fitted maximal effect; nearly all actives have a fitted effect of over 45% in size). Conditions: N2a mouse neuroblastoma cell viability; activity change, negative = cytotoxicity: at 92.2 µM (top of the series). Put shortly: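 Cytotoxicity was scored as loss of cellular ATP in N2a cells, a mouse neuroblastoma line. Compounds are applied in a qHTS concentration series for 40 hr at 37 °C.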
The nature of experiment [14]: Cell Viability - H-4-II-E (AID 543; active means well fitted curve in the direction sought with a large enough effect; an effect the other way counts as inactive or inconclusive; further: nearly all actives have a fitted effect of over 35% in size; further: potency means the concentration at half of the fitted maximal effect). The following applies: H-4-II-E rat hepatoma viability; series mostly up to 92.2 µM. In a few lines:
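Cells seeded at 1500 per well and rested 5 hr; compounds added; 40 hr incubation at 37 °C; CellTiter-Glo added, 20 min at room temperature; luminescence read. Hill-equation fits gave AC50.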

A short description of experiment [15]: Cell Viability - SH-SY5Y (AID 544; active means well fitted curve in the direction sought with a large enough effect; an effect the other way counts as inactive or inconclusive; further: potency means the concentration at half of the fitted maximal effect; nearly all actives have a fitted effect of over 55% in size). The following applies: SH-SY5Y neuroblastoma cell viability; viability change, negative = cytotoxic: at 92.2 µM (top of the series). Put shortly: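 Cells were plated at 1500 per well and allowed 5 hr at 37 °C. Compounds were added across a concentration range and incubated 40 hr at 37 °C. CellTiter-Glo was added for 20 min at room temperature before luminescence reading.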

The nature of experiment [16]: Cell Viability - Renal Proximal Tubule (AID 545; active means well fitted curve in the direction sought with a large enough effect; an effect the other way counts as inactive or inconclusive; further: nearly all actives have a fitted effect of over 40% in size; further: potency means the concentration at half of the fitted maximal effect;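 on activity change, negative = cytotoxicity: 0% = DMSO only and -100% = 100 µM tamoxifen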). Conditions: renal proximal tubule cells viability, primary cells of rat origin; activity change, negative = cytotoxicity: at 91.7 µM (top of the series). Put shortly:
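Rat kidney proximal tubule cells, freshly isolated; 1000 cells/well, 5 hr settle, compound 40 hr 37 °C. CellTiter-Glo 20 min RT, luminescence read. AC50 by standard Hill fit.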

The target in experiment [17] is Mitogen-activated protein kinase 10 (Mus musculus) (UniProt Q61831). Put plainly: JNK3 AlphaScreen Assay (AID 530).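 Further: kinase came from lysate of stimulated human HepG2 cells; on the % scale 0 is the no-effect control and ±100 the full control effect.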 Conditions: JNK3 lysate, c-Jun phosphorylation; series mostly up to 25.6 µM. In a few lines: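 Phosphorylation of biotinylated GST-cJun(1-79) at Ser73 is measured by AlphaScreen proximity luminescence. Enzyme is JNK3 in HepG2 lysates activated with interleukin-1beta and tumor necrosis factor alpha; ATP is 10 uM final.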
For orientation: In Alpha technology, singlet oxygen from a donor bead excites a nearby acceptor bead.

Experiment [18] can be described thus: Cell Viability - NIH 3T3 (AID 541; active means well fitted curve in the direction sought with a large enough effect; an effect the other way counts as inactive or inconclusive;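 further: plate controls were DMSO alone for no effect and tamoxifen positive control for full effect; nearly all actives have a fitted effect of over 25% in size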). The following applies: NIH 3T3 cell viability, qHTS; activity change, negative = cytotoxicity: at 92.2 µM (top of the series). Put shortly:
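Cells seeded at 1000/well, rested 5 hr at 37 °C, then dosed and incubated 40 hr at 37 °C. CellTiter-Glo added, 20 min room temperature, luminescence read. AC50 by Hill fit.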

A short description of experiment [19]: Cell Viability - HUV-EC-C (AID 542; active means well fitted curve in the direction sought with a large enough effect; an effect the other way counts as inactive or inconclusive; further: potency means the concentration at half of the fitted maximal effect; nearly all actives have a fitted effect of over 35% in size). The following applies: HUV-EC-C endothelial cell viability, qHTS; series mostly up to 92.2 µM. Put shortly:
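Cells were seeded at 1000 per well and incubated 5 hr at 37 °C before compound addition. After 40 hr at 37 °C, CellTiter-Glo reagent was added for 20 min and luminescence read. AC50 values came from Hill-equation modelling.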

Cytochrome P450 1A2 (Homo sapiens), sequence (P05177 whole entry, looked up): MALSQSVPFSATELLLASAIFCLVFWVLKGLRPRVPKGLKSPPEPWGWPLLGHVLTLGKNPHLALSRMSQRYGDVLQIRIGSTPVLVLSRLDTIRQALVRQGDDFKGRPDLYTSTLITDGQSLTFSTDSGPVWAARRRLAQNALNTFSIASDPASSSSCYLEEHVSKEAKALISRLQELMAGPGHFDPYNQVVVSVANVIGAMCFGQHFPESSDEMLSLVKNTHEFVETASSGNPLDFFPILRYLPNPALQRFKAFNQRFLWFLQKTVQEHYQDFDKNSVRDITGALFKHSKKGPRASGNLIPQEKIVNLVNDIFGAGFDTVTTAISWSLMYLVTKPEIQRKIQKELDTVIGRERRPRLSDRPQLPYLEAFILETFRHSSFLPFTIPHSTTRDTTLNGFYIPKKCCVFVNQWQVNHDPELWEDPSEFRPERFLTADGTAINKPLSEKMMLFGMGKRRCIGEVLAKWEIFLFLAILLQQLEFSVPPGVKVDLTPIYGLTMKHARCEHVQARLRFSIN
Glucocorticoid receptor (Homo sapiens), sequence (P04150 whole entry, looked up, the tested form may be a part): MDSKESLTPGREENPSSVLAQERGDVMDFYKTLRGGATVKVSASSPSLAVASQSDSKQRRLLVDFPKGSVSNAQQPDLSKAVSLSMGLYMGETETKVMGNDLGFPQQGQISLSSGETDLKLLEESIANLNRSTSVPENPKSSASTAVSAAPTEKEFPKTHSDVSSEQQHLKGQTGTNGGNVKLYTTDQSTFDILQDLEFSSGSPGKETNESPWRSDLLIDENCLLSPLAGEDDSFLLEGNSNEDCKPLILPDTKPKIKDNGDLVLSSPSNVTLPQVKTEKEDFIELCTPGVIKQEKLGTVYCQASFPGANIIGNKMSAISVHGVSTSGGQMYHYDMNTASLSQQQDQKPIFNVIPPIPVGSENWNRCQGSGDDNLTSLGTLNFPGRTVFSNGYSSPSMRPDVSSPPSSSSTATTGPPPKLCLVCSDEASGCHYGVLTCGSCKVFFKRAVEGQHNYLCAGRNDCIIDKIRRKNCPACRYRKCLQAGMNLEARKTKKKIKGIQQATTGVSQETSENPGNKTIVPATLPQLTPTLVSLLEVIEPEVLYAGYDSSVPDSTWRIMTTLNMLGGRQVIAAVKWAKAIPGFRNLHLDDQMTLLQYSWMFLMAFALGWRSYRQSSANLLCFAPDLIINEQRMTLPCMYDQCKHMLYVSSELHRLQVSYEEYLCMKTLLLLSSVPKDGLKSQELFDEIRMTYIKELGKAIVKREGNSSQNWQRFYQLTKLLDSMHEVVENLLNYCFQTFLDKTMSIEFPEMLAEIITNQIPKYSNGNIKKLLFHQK

Consider `COc1cc(NS(C)(=O)=O)ccc1Nc1c2ccccc2nc2ccccc12`, for which, in experiment [1] (at 38 µM (top of the series)), the activity change, negative = inhibition is -9.96%. Moreover, the Potency in experiment [2] is 7.94 µM (active); in experiment [3], greater than 46 µM.
For `COc1cccc2c1C(=O)c1c(O)c3c(c(O)c1C2=O)C[C@@](O)(C(C)=O)C[C@@H]3O[C@H]1C[C@H](N)[C@H](O)[C@H](C)O1`, the activity change, negative = inhibition in experiment [1] (at 17.2 µM (top of the series)) was -116% (active); in experiment [10] (at 17.2 µM (top of the series)), -129% (active). For the same compound, the Potency in experiment [2] was 31.6 µM (active); in experiment [4] it was 4.61 µM (active); in experiment [5], 0.0218 µM (active); in experiment [6] it was 0.00723 µM (active); in experiment [7] it was 49.7 µM (active); in experiment [8], 19.5 µM (active). In addition, the Potency is 0.0141 µM (active) in [9]; greater than 46 µM in [12]; 0.251 µM (active) in experiment [13]; 3.16 µM (active) in experiment [14]; 0.00794 µM (active) in experiment [15]; 3.98 µM (active) in experiment [16]. For the same compound, the activity, negative = inhibition in experiment [11] (at 17.2 µM (top of the series)) was -103% (active).
As to `CC(=O)OCC(=O)[C@@]12OC(C)(C)O[C@@H]1C[C@H]1[C@@H]3C[C@H](F)C4=CC(=O)C=C[C@]4(C)[C@@]3(F)[C@@H](O)C[C@@]12C`, the values for the activity change, negative = inhibition in [1] (at 17.2 µM (top of the series)) and in [10] (at 17.2 µM (top of the series)) were -9.69% and 15.1%, respectively.
Consider `C[C@H](O)C(=O)Nc1c(I)c(C(=O)NC(CO)CO)c(I)c(C(=O)NC(CO)CO)c1I`, for which the results for the activity change, negative = inhibition in [1] (at 17.2 µM (top of the series)) and in [10] (at 17.2 µM (top of the series)) were 11.2% and 3.52%, respectively. Also, in experiment [2], the Potency entry is “inactive”. Also, the activity, negative = inhibition in experiment [11] (at 17.2 µM (top of the series)) is -2.21%. Besides, the Potency in experiment [12] was greater than 20.6 µM. Besides, in experiment [17], the result was inactive.
Take `CCCCOc1cc(C(=O)NCCN(CC)CC)c2ccccc2n1`: the activity change, negative = inhibition in [1] (at 17.2 µM (top of the series)) was 13.7% and 13.1% and 14.9%; in experiment [10] (at 17.2 µM (top of the series)) it was 3.91% and -0.708% and -6.28%. Besides, in experiment [2], the Potency was 5.01 µM (active). For the same compound, the activity, negative = inhibition in [11] (at 17.2 µM (top of the series)) is 0.235% and -1.92% and -8.41%. For the same compound, in experiment [17], the compound was classed as inactive.
Regarding `CNCCC=C1c2ccccc2CCc2ccccc21`, the activity change, negative = inhibition was -6.8% in experiment [1] (at 7.69 µM (top of the series)); 15.1% and 18.2% in [1] (at 17.2 µM (top of the series)); 16.2% in [1] (at 38 µM (top of the series)); -80.1% (active) in experiment [10] (at 7.69 µM (top of the series)); -86.8% (active) in experiment [10] (at 17.2 µM (top of the series)). In experiment [2], the Potency is 25.1 µM (active). Moreover, the activity, negative = inhibition in experiment [11] (at 7.69 µM (top of the series)) was -5.09%; in [11] (at 17.2 µM (top of the series)), -1.99% and -5.78%; in experiment [11] (at 38 µM (top of the series)), -27.8%. In addition, the call in experiment [17] was inactive.
Regarding `CN(C(=O)CN(CCO)CC(=O)N(C)C(C)(C)Cc1ccccc1)C(C)(C)Cc1ccccc1`, the activity change, negative = inhibition in experiment [1] (at 17.2 µM (top of the series)) was -21.6%; in experiment [10] (at 17.2 µM (top of the series)), -2.45%. Also, the Potency entry in experiment [2] is “inactive”. For the same compound, in experiment [3], the Potency is greater than 20.6 µM. The result in [17] was inactive.
With `CN1CCC[C@@H]1c1cccnc1`, the activity change, negative = inhibition was 12.2% in experiment [1] (at 38 µM (top of the series)) and -1.61% in [10] (at 38 µM (top of the series)).
As to `CC1(C)O[C@@H]2C[C@H]3[C@@H]4C[C@H](F)C5=CC(=O)CC[C@]5(C)[C@H]4[C@@H](O)C[C@]3(C)[C@]2(C(=O)CO)O1`, the values for the activity change, negative = inhibition in experiment [1] (at 17.2 µM (top of the series)) and in experiment [10] (at 17.2 µM (top of the series)) were -0.38% and 16.2%, respectively.
In the case of `CC(C)(C)CC(C)(C)c1ccc(OCCOCC[N+](C)(C)Cc2ccccc2)cc1`, the activity change, negative = inhibition in experiment [1] (at 17.2 µM (top of the series)) is -12.6%. In addition, the Potency was 52.9 µM (active) in [4]; 26.8 µM (active) in [5]; 57.8 µM (active) in experiment [7]; 5.01 µM (active) in [13]; 50.1 µM (active) in experiment [19]. In experiment [11] (at 17.2 µM (top of the series)), the activity, negative = inhibition was -2.12%. Also, the result in experiment [17] was inactive. In addition, the activity change, negative = cytotoxicity in [18] was -129% (active); in [16] it was -90% (active). In addition, the Potency result in experiment [14] was “inactive”.
